Compounds without any hit were thinned out: in the full panel of roughly 83,000, 20% have a hit.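 Cell lines were cultured in 96-well plates, exposed to a single compound concentration, and assessed for percent growth 48 hours later.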 Activity calls are given as the source filed them. How the source made its calls: active means growth percent below 10; inactive means the rest.

The subject of one assay is MALME-3M melanoma. The experiment in a line: NCI-60 one-dose screen, 48 h (100 = growth as untreated, 0 = no growth, -100 = all killed). Particulars: 10 µM unless noted.
For `Cc1cnc(/C=C/C(=O)O)cc1-c1cc2c(cc1C)C(C)(C)CCC2(C)C`, the growth is 8.87% (active). The same measure, in the same setting: the figure for `CC1=C(CNO)C2=C(C)C3(CC3)[C@@](C)(O)C(=O)C2=C1` is -62.6% (active); for `CC12CC=CCC1CCC1C2CCC2(C)C(c3ccc(=O)oc3)CCC12O` (stereo not drawn) it is -51.8% (active). The same measure, in the same setting: for `Fc1c[c-]c(-c2ccccn2)c(F)c1.[CH3-].[Pt+2].c1ccc([PH+](c2ccccc2)c2ccccn2)cc1` the value was -75.5% (active); for `CN[C@@]1(c2ccccc2Cl)CCCC[C@@H]1NCC1CCCO1` (stereo partly drawn), 95.3% (inactive). Same read-out and setting: for `CC(C)=CC1C(C(=O)OCc2cccc(Oc3ccccc3)c2)C1(C)C` (stereo not drawn) the value was 87.8% (inactive); for `CCCCCCCC[n+]1ccc2ccccc2c1`, 42.4% (inactive); for `COC(=O)[C@@H](C)C[C@H](Cc1ccccc1)NC(=O)c1csc([C@@H](C[C@H](C(C)C)N(C)C(=O)C2(NC(=O)[C@H]3CCCCN3C)CC2)OC(C)=O)n1`, 73.3% (inactive). In the case of `CC(=O)c1ccc(C(=O)NCC2CCC3(CC2)OOC2(CCCCC2)OO3)cc1`, the growth was 74% (inactive). On to `COC(=O)[C@@H](C[C@H](Cc1ccccc1)NC(=O)c1csc([C@@H](C[C@H](C(C)C)N(C)C(=O)[C@@H](NC(=O)[C@H]2CCCCN2C)C(C)C)OC(C)=O)n1)NC(=O)OCc1ccccc1`, for which the growth was -42.5% [9.5 µM] (active).

The test system of the next assay is MDA-MB-231 breast. Described as above. Particulars: 10 µM unless noted.
Regarding `CC(=O)O[C@H]1CC[C@@]2(C)C(=CC[C@H]3[C@@H]4C[C@@H](N5CC5)[C@H](C(C)=O)[C@@]4(C)CC[C@@H]32)C1`, the growth was 91.4% (inactive). On the same count and under the same terms, for `CC(=O)O[C@H]1C(=O)[C@@]2(C)[C@H]([C@H](OC(=O)c3ccccc3)[C@]3(O)C[C@H](OC(=O)[C@H](OC(=O)OC[C@H]4COC(C)(C)O4)[C@@H](NC(=O)c4ccccc4)c4ccccc4)C(C)=C1C3(C)C)[C@]1(OC(C)=O)CO[C@@H]1C[C@@H]2O` the value was -4.56% (active). Still for that read-out and setting: the figure for `COC(=O)N[C@H]1CCc2c(Br)c(OC)c(OC)c(OC)c2-c2ccc(SC)c(=O)cc21` is -12.3% (active). With `CC[C@H](C)[C@H](NC(=O)c1ccccn1)C(=O)N(C)[C@H](C[C@@H](OC(C)=O)c1nc(C(=O)N[C@@H](Cc2ccccc2)C[C@H](C)C(=O)OC)cs1)C(C)C`, the growth was 15.8% (inactive). The same measure, in the same setting: the figure for `Cc1cc(N(CCCl)CCCl)ccc1C=Nc1ccc(-c2csc(Cc3ccccc3)n2)cc1` is 83.3% (inactive). The same measure, in the same setting: for `COC(=O)[C@]12CCC(C)(C)C[C@H]1[C@H]1C(=O)C[C@@H]3[C@@]4(C)C[C@@]5(CC(C)(C)[C@@H]4CC[C@@]3(C)[C@]1(C)CC2)OO[C@@](C)(C(F)(F)F)O5` the value was 94.8% (inactive); for `CN1CCC(c2c[nH]c3ccccc23)C1` (stereo not drawn), 103% (inactive). Still for that read-out and setting: the figure for `CCC[CH2][Sn]([CH2]CCC)([CH2]CCC)[O]c1ccc(Cl)cc1Cl` is -78.2% (active). Turning to `COC(=O)[C@H](C[C@H](Cc1ccccc1)NC(=O)c1csc([C@@H](C[C@H](C(C)C)N(C)C(=O)[C@@H](NC(=O)[C@H]2CCCCN2C)C(C)C)OC(C)=O)n1)NC(=O)OCc1ccccc1`, the growth is 5.23% [8.5 µM] (active). Same read-out and setting: the figure for `C[n+]1c(/C=C/c2ccc(N(CCCl)CCCl)cc2)sc2ccccc21` is 80.8% (inactive); for `CC[C@H](C)[C@H](NC(=O)C12C3C4C1C1C2C3C41NC(C)=O)C(=O)N(C)[C@H](C[C@@H](OC(C)=O)c1nc(C(=O)N[C@@H](Cc2ccccc2)C[C@H](C)C(=O)OC)cs1)C(C)C` (stereo partly drawn) it is 22.1% (inactive); for `CCCCCN(CCCCC)CC(O)c1cc(Cl)ccc1OC` (stereo not drawn) it is 18.8% (inactive). Consider `C#Cc1ccc2c(c1)C(c1ccccc1)=NCC(=O)N2C`, for which the growth was 50.8% (inactive). In the case of `CCOC(=O)CCN(C)C1=Nc2ccc(Cl)cc2C(c2ccccc2)=[N+]([O-])C1`, the growth was 97.9% (inactive).

Turning to `COC(=O)[C@@H](C)C[C@H](Cc1ccccc1)NC(=O)c1csc([C@@H](C[C@H](C(C)C)N(C)C(=O)[C@@H](NC(=O)CN(C)C)C2CC2)OC(C)=O)n1`, the growth is 24.2% (inactive).

Take `COc1cc2c(c(OC)c1OC)-c1ccc([O-])c(=O)cc1[C@@H](NC(C)=O)CC2.COc1cc2c(c(OC)c1OC)-c1ccc([O-])c(=O)cc1[C@@H](NC(C)=O)CC2.[Cu+2]`: the growth is 35.5% (inactive). With `COc1ccc(/C=C\c2cc(OC)c(OC)c(OC)c2)c(NS(=O)(=O)c2ccc(C)cc2)c1O`, the growth was 14.8% (inactive). On the same count and under the same terms, the figure for `C=C(C)[C@@]12OC3(/C=C/C=C/CCCCC)O[C@@H]1[C@@H]1[C@@H]4O[C@]4(CO)[C@@H](O)[C@]4(O)C(=O)C(C)=C[C@H]4[C@@]1(O3)[C@H](C)[C@H]2OC(=O)c1ccccc1` is 52% (inactive).

Values taken from PubChem BioAssay (NCI).
